# Screening results as filed in PubChem BioAssay.
# Rows were chosen to be rich in hits. Some 0.5% of all compounds tested hit in one or more screens of this group.
# Tat transport = E. coli Tat export inhibitors, primary screen, MC4100, TorA-mCherry reporter, fluorescence, single point. inhibition, % at 10 µM. actives 0.036% (n = 340,000). AID 488895, 2010;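 active means mean replicate inhibition at least 50% and at least half of replicates individually reaching 50%; inconclusive means only one of the two criteria met; inactive means neither criterion met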;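 further: exported cargo escapes ClpAP degradation while cytoplasmic cargo is degraded and loses fluorescence; 0% = median of neutral control wells and 100% = median of NaSCN control wells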
# E coli growth-1 = E. coli V3065 growth inhibition, primary screen, counter-screen for AddAB inhibitor project, absorbance, OD600; 18 h; inhibition, % at 11.9 µM; actives 0.27% (n = 330,000);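 active means inhibition above the campaign's mean inhibition across all tested compounds plus 3 SD, cut at about 9.9% in these data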;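 further: uninfected addAB+ strain grown without phage in ampicillin broth; 0% = DMSO wells and 100% = ciprofloxacin 0.95 µg/ml wells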
# phage Ecoli inh = growth loss of phage-infected E. coli, primary screen, RecBCD inhibitor project, absorbance, with phage, HTS | actives 0.26% (n = 360,000) | inhibition, % at 11.9 µM | AID 651602, 2012; in the data active means inhibition above about 11%
# E coli growth-2 = E. coli growth inhibition, primary screen, OD600. Escherichia coli growth, 23 h; stronger effect = lower value. OD600 absorbance (test concentration not listed). actives 0.21% (n = 330,000);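 active means OD600 absorbance below the run mean of sample wells minus 3.6 SD, in any replicate, cut at about 0.56 in these data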
# AddAB inh = growth inhibition of E. coli expressing H. pylori AddAB, primary screen, AddAB inhibitor project, absorbance; inhibition, % at 11.9 µM; actives 0.29% (n = 330,000); AID 435030, 2010; in the data active means inhibition above about 12%;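 further: 0% = vehicle wells of infected cells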
# Active calls of the source: *; ? = inconclusive; / = no result given; ! = not confirmed by another sample.
SMILES,Tat transport,E coli growth-1,phage Ecoli inh,E coli growth-2,AddAB inh
CC(=O)OC1C[C@@]2(C)C(CC(O)C3[C@@]4(C)CCC(O)C(C)C4CC[C@@]32C)C1=C(CCC=C(C)C)C(=O)O (stereo partly drawn),/,/,/,0.63,/
NC1=NCC(c2ccccc2)N1CCc1cccc(F)c1 (stereo not drawn),/,/,/,0.69,/
CC(=NN=C(N)N)c1ccc(C)c(C)c1,/,/,/,0.61,/
O=C(CC1CC=CCCCC(=O)OC(c2ccccc2)CNC1=O)NC(CO)Cc1ccccc1 (stereo not drawn),/,/,/,0.72,/
O=C1Nc2ccc(Br)cc2C1(O)c1ccccc1 (stereo not drawn),0,-1,3,0.68,2
CN1C(=CC(=O)CSc2nnc(NCc3ccccc3)s2)C(C)(C)c2ccccc21,/,/,/,0.68,/
CCC(CC)C(=O)Nc1cccc(C(C)=NNC(=O)c2ccc(C)s2)c1,/,/,/,0.66,/
COC(CNc1ncnc2sc(-c3ccccc3)cc12)OC,58*,-2,0,0.66,0
COc1ccc(C)c2sc(=NC(=O)c3ccc(C(C)=O)cc3)n(C)c12,-7,0,2,0.66,3
CCCCCCCCCCCCCCCC[n+]1ccccc1,48,/,1,0.057*,/
O=C(c1ccccn1)N1N=C2C(=Cc3ccc(F)cc3)CCCC2C1c1ccc(F)cc1 (stereo not drawn),/,/,/,0.71,/
CCOC(=O)N1CCN(Cc2ccc(O)c3ncccc23)CC1,/,3,8,0.75,2
CNC(CC(C)C)C(=O)NC1C(=O)NC(CC(N)=O)C(=O)NC2C(=O)NC3C(=O)NC(C(=O)NC(C(=O)O)c4cc(O)cc(O)c4-c4cc3ccc4O)C(O)c3ccc(c(Cl)c3)Oc3cc2cc(c3OC2OC(CO)C(O)C(O)C2OC2C[C@](C)(N)C(O)C(C)O2)Oc2ccc(cc2Cl)C1O (stereo partly drawn),-37,0,7,0.4*,-3
O=C(O)CC(Cc1ccc(Cl)cc1)C(=O)Nc1ccc([N+](=O)[O-])cc1 (stereo not drawn),5,0,4,0.69,2
O=C(Nc1ccc(Cl)c(Cl)c1)Nc1ccccc1O,12,5,7,0.46*,4
Cc1ccc(S(=O)(=O)NN=Cc2ccc(C)o2)cc1,/,/,/,0.69,/
O=C(NC1C2CC3CC(C2)CC1C3)c1ccc2c(c1)OCO2 (stereo not drawn),5,-1,-3,0.66,3
N=c1n(Cc2ccccc2)c2ccccc2n1CC(O)COc1ccc(Cl)cc1Cl (stereo not drawn),3,/,5,0.5*,/
Cc1ccc(NS(=O)(=O)c2ccc(OCC(=O)NCc3ccco3)cc2)cc1,-2,13*,3,0.75,10
O=[N+]([O-])c1ccc(/C=C/C2=NN(c3ccccc3)C(c3ccco3)C2)o1 (stereo not drawn),-10,/,20*,0.62,/
CC(C)CNC(=O)CC(=O)NN=Cc1cccs1,/,/,/,0.71,/
CN(C)c1ccc(/C=N\NC(=S)SCN2C(=O)C3CCC(C)(C2=O)C3(C)C)cc1 (stereo not drawn),1,15*,4,/,7
O=Nc1c(O)c2ccccc2c2ccccc12,-9,6,11*,0.53,10
Cc1cccc(-c2nnc(NC(=O)c3ccc(Cl)cc3)o2)c1,-1,-1,-2,0.52*,3
COc1cccc(-c2nnc(NC(=O)c3ccc(Cl)s3)o2)c1,-16,0,-1,0.47*,9
SMILES,Tat transport,E coli growth-1,phage Ecoli inh,E coli growth-2,AddAB inh
O=C(NN=Cc1ccc(S(=O)(=O)O)o1)c1ccc2c(c1)OCO2,/,/,/,0.69,/
Cc1cnnn1-c1ccc(C(=O)CCl)cc1,-16,2,2,0.51*,3
CC[C@@H](C)[C@@H]1CN([C@@H](C)CN2CCC[C@H]2CN2C(N)=NC[C@H]2CC(C)C)C(=N)N1CCc1ccc(Cl)c(Cl)c1,11,1,5,/,2
Cc1cc(C(=O)Nc2cccc3c2OC(CN(C)CC2CC2)C(C)CN(C(C)CO)C3=O)n(C)n1 (stereo not drawn),/,/,/,0.73,/
CCN(CC)c1ccc(N=Cc2ccc([N+](=O)[O-])o2)cc1,-1,5,5,0.15*,12
CCN1/C(=C/C=C/C=C/c2sc3ccccc3[n+]2CC)Sc2ccccc21,/,20*,/,/,23*
O=C(CN(Cc1ccccc1)S(=O)(=O)c1ccccc1)NN=Cc1ccc2c(c1)OCO2,/,/,/,0.66,/
COC(=O)c1cc(NC(=O)Nc2cccc(Cl)c2)ccc1Cl,-16,7,12*,0.52,7
Cc1ccc(SCCn2nc(C(=O)O)c3ccccc3c2=O)cc1,13,2,1,0.74,5
C[C@H]1COc2c(C3(N)CC3)c(F)cc3c(=O)c(C(=O)O)cn1c23,/,102*,/,/,100*
O=C(NN=C/C=C/c1ccccc1)NC1CCCCC1,/,/,/,0.64,/
CC(=O)NS(=O)(=O)c1ccc(N)cc1,12,10*!,6,0.7,-2
N#CC(=NNc1ccc(Cl)cc1)C(N)=S,/,/,/,0.45*,/
O=c1c2ccccc2nc(N/N=C/c2ccc(O)cc2)n1O,-5,2,2,/,2
COc1ccc(N2C(=O)C3CCCN3C2c2cccc(Br)c2)cc1 (stereo not drawn),1,-2,1,0.78,3
NC(=NCCCCCCN=C(N)N=C(N)Nc1ccc(Cl)cc1)N=C(N)Nc1ccc(Cl)cc1,/,/,/,0.062*,/
NC(N)=NN=Cc1ccc(OS(=O)(=O)c2ccccc2)cc1,/,/,/,0.63,/
CC(=O)c1ccc(NS(=O)(=O)c2ccc(N)cc2)cc1,-2,2,4,0.68,4
O=[N+]([O-])c1ccc(-c2cccnc2)cc1,-8,/,4,0.53*,/
CCC(CC)c1nnc(NC(=O)CCN2C(=O)c3ccccc3C2=O)s1,3,-1,2,0.76,0
CN(C)CCOc1ccc(-c2c(-c3ccccc3)sc3ccccc23)cc1,13,-1,3,0.34*,0
COCc1cc(C=NNC(=O)Cc2ccc(Cl)cc2)ccc1OC,/,/,/,0.25*,/
Cc1cc(-c2n[nH]c(=S)n2N=C/C(Br)=C/c2ccccc2)n[nH]1,/,/,/,0.059*,/
CC1c2cccc(O)c2C(O)=C2C(=O)C3(O)C(O)=C(C(N)=O)C(=O)C(N(C)C)C3C(O)C21 (stereo not drawn),/,/,/,0.067*,/
CC#CCN1c2ccccc2[C@]23CC(C(=O)OC)N(C(=O)C4CCC4)C2=NC(C(=O)OC)=C(C(=O)OC)C13 (stereo partly drawn),/,/,/,0.7,/
SMILES,Tat transport,E coli growth-1,phage Ecoli inh,E coli growth-2,AddAB inh
CCN1/C(=C/c2ccc3cccc(C)c3[n+]2CC)Sc2ccccc21,1,5,6,0.46*,9
CCCCCCCCCCCCCCCC(=O)OC(CC(=O)O)C[N+](C)(C)C (stereo not drawn),54*,-2,2,0.64,-2
O=C(CSc1nc2ccccc2[nH]1)Nc1ccc2c(c1)OCCO2,-5,10*,9,0.62,12
O=C(Oc1cccc2cccnc12)c1cccc([N+](=O)[O-])c1,-6,0,1,0.62,1
Cc1nc2ccccc2n1N=Cc1ccc([N+](=O)[O-])o1,/,/,/,0.29*,/
CCOc1ccc2[nH]c3c(NCCN(C)C)ncnc3c2c1,8,-1,1,0.68,0
CN(C)c1ccc(NC(=O)C=Cc2c(Cl)cccc2Cl)cc1,/,/,/,0.69,/
Cc1nnc(SCC2=C(C(=O)O)N3C(=O)C(NC(=O)Cn4nc(C(F)F)cc4C)C3SC2)s1 (stereo not drawn),-7,-1,4,0.49*,3
Cc1[nH]n(-c2ccccc2)c(=O)c1C=NO,/,/,/,0.65,/
